# Reference: PubChem BioAssay AID602449 (Sanford-Burnham Center for Chemical Genomics, 2012)
# “And” between values parts separate entries of the source, which are not always exact repeats. Equal entries are not always repeated. The whole screen tested about 360,000 compounds, of which about 5,000 (1.4%) were called active.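 Rule for the calls: active = inhibition of 50% or more, scaled per plate between neutral and stimulator controls; inactive = the rest.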 The full list was thinned out, with actives kept by preference. Some structures have more than one record in an assay (separate samples or runs), and their calls can disagree.
# Assay: mitochondrial permeability transition pore inhibitors, primary screen, biochemical, isolated mouse mitochondria, absorbance (AID 602449);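 note: 0% = DMSO wells given calcium and 100% = 1 mM EGTA wells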
# Conditions: Ca2+ swelling absorbance, 30 min, at 10 µM, stronger effect = higher value
row,Compound,inhibition
1,Cc1c(S(=O)(=O)NC(C)c2ccccc2)c(=O)n(C)c(=O)n1C (stereo not drawn),1.4% (inactive)
2,COC(=O)c1ccc(C(=O)NC2CC(C)(C)Cc3c2cnn3-c2ccc(F)cc2)nc1 (stereo not drawn),-1.7% (inactive)
3,COc1ccc(NC(=O)CCCN2C(=O)C(c3ccccc3)Oc3cccnc32)cc1 (stereo not drawn),1.6% (inactive)
4,CC(C)C[C@H]1CN([C@@H](CC(C)C)CN2CCC[C@@H]2CN2C(=O)C(=O)NC[C@@H]2Cc2ccccc2)C(=O)C(=O)N1CCc1ccccc1,1.7% (inactive)
5,Cc1ccc(C)c(NC(=O)C2CC(=O)N(C(C)C)C2)c1 (stereo not drawn),-0.7% (inactive)
6,Cc1c(Cl)cccc1NC(=O)NCCCN1CCCC1=O,-0.1% (inactive)
7,COc1ccc(S(=O)(=O)NCCCCOc2ccc(Cl)cc2)cc1,98.5% (active)
8,COc1ccc(NS(=O)(=O)c2ccc(NC(=O)c3ccc(N(C)S(C)(=O)=O)cc3)cc2)cc1,21.3% (inactive)
9,COc1ccc(CN(Cc2ccco2)S(=O)(=O)c2ccc(S(=O)(=O)N3CCCC3)cc2)cc1,11.4% (inactive)
10,CSCCC1NC(=O)N(CC(=O)Nc2cccc(S(=O)(=O)N3CCCCCC3)c2)C1=O (stereo not drawn),1.2% (inactive)
11,Cc1onc(-c2ccccc2)c1C(=O)NNC(=S)NC(=O)c1ccc(F)cc1,90.1% (active)
12,C=CCn1c(N)cc(=O)nc1SCC(=O)Nc1cccc2ccccc12,0.1% (inactive)
13,Cc1nc2c(-c3ccccc3)c(C)[nH]n2c(=O)c1Cl,-1% (inactive)
14,COc1ccc(C(=O)OCC(=O)Nc2cccc(C(C)=O)c2)cc1OC,-2% (inactive)
15,CC(=O)NC(CC(=O)Nc1ccc(S(=O)(=O)N2CCOCC2)cc1)c1ccccc1 (stereo not drawn),-1.9% (inactive)
16,CC(=O)c1cccc(NC(=O)c2cc(C)nn2-c2ccccc2)c1,-1.3% (inactive)
17,Cc1ccc(NC(=O)Nc2cc(-c3ccccc3)nn2C)cc1Cl,83.1% (active)
18,COc1ccc(S(=O)(=O)NCCOc2ccccc2)cc1F,0.7% (inactive)
19,Cc1ccc(NC(=O)COc2ccc(-n3ccnc3)cc2)cc1Cl,83.4% (active)
20,Cc1ccccc1OCCOc1ccc([N+](=O)[O-])cc1/C=N/n1cnnc1,3.3% (inactive)
21,CC1CC(C)CN(CCOc2cccc3ccccc23)C1 (stereo not drawn),-1.7% (inactive)
22,c1csc(-c2nnc(COc3ncnc4sccc34)o2)c1,1.9% (inactive)
23,COc1ccc(-c2noc(CCC(=O)N3CCN(c4cccc(C)c4)CC3)n2)cc1,0.4% (inactive)
24,CN1CCC(N(C)C(=O)c2ccc(Cl)c(S(=O)(=O)Nc3ccc(Cl)cc3)c2)CC1,-0.7% (inactive)

row,Compound,inhibition
1,CCCCCc1c(-c2cccc(Br)c2)ncn1CCc1ccccc1OC,1.3% (inactive)
2,O=C(c1cccc(F)c1)N1CCN(c2ccc([N+](=O)[O-])c3cccnc23)CC1,0.3% (inactive)
3,COC(=O)C(Cc1c[nH]c2ccccc12)NC(=O)CCNC(=O)c1ccco1 (stereo not drawn),-1% (inactive)
4,O=C(NCCCn1ccnc1)C(=O)c1cn(CC(=O)N2CCCCCC2)c2ccccc12,0% (inactive)
5,O=C(Nc1ccc(Cl)c(Cl)c1)N1CC=C(c2ccccc2)CC1,12.4% (inactive)
6,COc1ccc(CCNC(=O)COC(=O)Cc2cc(OC)c(OC)c(OC)c2)cc1,0% (inactive)
7,Cc1cc2cc3n(c2nn1)N=C(Cl)CC3,0.9% (inactive)
8,COc1cc(NC(=O)c2cncc(-c3ccc(C#N)cc3)c2)cc(C(=O)Nc2cccc(C(F)(F)F)c2)c1,93.8% (active) and 48.4% (inactive)
9,NC1=NC[C@@H](Cc2ccc(O)cc2)N1CC1CCCCC1,0.7% (inactive)
10,COc1ccc(N(C)S(=O)(=O)c2ccc3c(c2)CC(C)N3C(=O)C2CC2)c(OC)c1 (stereo not drawn),0.9% (inactive)
11,O=C(O)/C=C/c1ccc(S(=O)(=O)N2CCCCCC2)cc1,-1.1% (inactive)
12,Cn1nc(C(F)(F)F)c(C(=O)Nc2cccc(C(F)(F)F)c2)c1SCc1ccc(Cl)cc1,71.2% (active)
13,CCOC(=O)c1c(NC(=O)CSc2cn(CC)c3ccccc23)sc2c1CCC2,59.8% (active)
14,CCOc1ccc(NC(=O)CN(C)C(=O)CSc2ccccc2)cc1OCC,1% (inactive)
15,CCOC(=O)c1ccc(N/C(=N/S(=O)(=O)c2ccccc2)c2ccccc2)cc1,1.7% (inactive)
16,COc1ccc(C(N)c2csc(NC(=O)Nc3cccc(C(F)(F)F)c3)n2)cc1 (stereo not drawn),0.9% (inactive)
17,Cn1nccc1C(=O)NC1CCCc2c1cnn2-c1ccc(F)cc1F (stereo not drawn),89.9% (active)
18,CC1CCC(NC(=O)CN(C)S(=O)(=O)c2ccc3c(c2)c(=O)n(C)c(=O)n3C)CC1 (stereo not drawn),-2.1% (inactive)
19,CCCOc1ccc(Cc2c(Cl)nc(SC)nc2NC)cc1,95.3% (active)
20,O=c1c2[nH]c3ccc(Cl)cc3c2ncn1Cc1ccccn1,0.2% (inactive)
21,Cc1cc(C)c2c(=O)[nH]c(SCC(=O)Nc3ccc(Br)cc3)nc2n1,4.4% (inactive)
22,CCNS(=O)(=O)c1ccc(NC(=O)c2cncc(Br)c2)cc1,-1.5% (inactive)
23,Cc1ccc2c(c1)C(c1ccccc1)N(C(=O)c1ccc(S(=O)(=O)N3CCOCC3)cc1)CC(=O)N2 (stereo not drawn),-0.3% (inactive)
24,O=C(COc1ccc(F)cc1Br)NCC1COc2ccccc2O1 (stereo not drawn),1.6% (inactive)
